Test [1] is described as follows: ATG_TAL_CIS: Attagene CIS-FACTORIAL HepG2 Assay for human TAL Basal Promoter (AID 2282966).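 Note: background control endpoint measuring basal TAL promoter reporter mRNA not a specific factor.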 The settings on record: HepG2 Attagene cis-factorial TAL promoter reporter; actives raise or lower the signal. The method in brief: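 HepG2, transient MRTU transfection, 24 h compound exposure; RNA → oligo(dT) RT → PCR → 6-FAM primer extension → HpaI digest → CE fluorescence. Bidirectional curve fit vs DMSO. Background-control readout.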

A short description of test [2]: ATG_TGFb_CIS: Attagene CIS-FACTORIAL HepG2 Assay for human Transforming Growth Factor (TGF) (AID 2282967). The conditions noted are these: HepG2 Attagene CIS TGFb reporter, mRNA transcription; actives raise or lower the signal. The method in brief: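 HepG2 cells transiently transfected with cis-promoter-driven multiple reporter units measure endogenous TF activity; reporter mRNA quantified at 24 h by RT-PCR, FAM labeling, HpaI digestion and capillary electrophoresis. Bidirectional fit vs DMSO.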

Test [3] has as its target X-box-binding protein 1 (Homo sapiens) (UniProt P17861). Put plainly: ATG_Xbp1_CIS: Attagene CIS-FACTORIAL HepG2 Assay for human X-box Binding Protein 1 (XBP1) (AID 2282972). The settings on record: HepG2 XBP1 cis-element reporter, Attagene multiplex; actives raise or lower the signal. The method in brief:
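Reporter transcripts were quantified by RT-PCR with fluorescent primer extension and capillary electrophoresis after 24 h chemical exposure. Cells: transiently transfected HepG2 carrying cis-regulated reporter constructs; data fitted bidirectionally relative to DMSO.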

The target of test [4] is Glucocorticoid receptor (Homo sapiens) (UniProt P04150). Put plainly: ATG_GR_TRANS: Attagene TRANS-FACTORIAL HepG2 Assay for human Glucocorticoid Receptor (GR) (AID 2282978; active = hit-call score of the fitted dose curve at least 0.9, where 1 is the maximum;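 note: activators score as hits since higher reporter transcript over DMSO is fitted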). The settings on record: HepG2 Attagene TRANS GR reporter, mRNA transcription. The method in brief: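 Transiently transfected HepG2 cells express chimeric NR-GAL4 proteins acting on GAL4-UAS reporter units. Compounds are applied for 24 h. mRNA induction over DMSO is measured by capillary electrophoresis.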

Test [5] in a line: ATG_M_06_TRANS: Attagene TRANS-FACTORIAL HepG2 Assay for M06 Transcription Factor (Internal Marker) (AID 2282983; active = hit-call score of the fitted dose curve at least 0.9, where 1 is the maximum). The settings on record: HepG2 Attagene TRANS M06 internal marker reporter. The method in brief: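 Read-out: fluorescent reporter cDNA fragments resolved by capillary electrophoresis after RT-PCR and HpaI cut. Source cells were HepG2 carrying transfected multi-reporter GAL4 constructs, dosed 24 h. Increase over DMSO control analysed.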

The nature of test [6]: ATG_M_32_TRANS: Attagene TRANS-FACTORIAL HepG2 Assay for M32 Transcription Factor (Internal Marker) (AID 2282984; active = hit-call score of the fitted dose curve at least 0.9, where 1 is the maximum;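 note: transcript level of a background control reporter unit measured by RT-PCR and capillary electrophoresis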). The settings on record: HepG2 Attagene TRANS M32 internal marker reporter. The procedure, abridged:
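Internal background reporter in transfected HepG2: after 24 h chemical exposure, RNA reverse-transcribed, reporter cDNA amplified, fluorescently labelled and HpaI-cut, then sized by capillary electrophoresis. Gain of signal fitted against DMSO control.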

In test [7] the target is Nuclear receptor subfamily 4 group A member 2 (Homo sapiens) (UniProt P43354). In words: ATG_NURR1_TRANS: Attagene TRANS-FACTORIAL HepG2 Assay for human Nuclear Receptor Related Protein 1 (NURR1) (AID 2282985; active = hit-call score of the fitted dose curve at least 0.9, where 1 is the maximum). The conditions noted are these: HepG2 Attagene TRANS reporter, mRNA readout. The method in brief:
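Reporter transcript induction, measured by RT-PCR with fluorescent labelling, HpaI digestion and capillary electrophoresis, after 24 hr dosing of human HepG2 cells transiently expressing an exogenous NR-Gal4 fusion with GAL4-UAS-driven reporters; DMSO as baseline.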

Test [8] deals with Transcriptional activator Myb (Homo sapiens) (UniProt P10242). Put plainly: ATG_Myb_CIS: Attagene CIS-FACTORIAL HepG2 Assay for human Myeloblastosis (Myb) Proto-Oncogene Transcription Factor (AID 2282986). The conditions noted are these: HepG2 Attagene CIS-FACTORIAL Myb reporter transcription; actives raise or lower the signal. The procedure, abridged: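 Using HepG2 liver cells bearing transiently transfected cis-promoter reporter constructs, the assay measures induction or loss of reporter mRNA after 24 hours of dosing. Detection used fluorescently labeled RT-PCR products separated by capillary electrophoresis.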

The target in test [9] is Nuclear respiratory factor 1 (Homo sapiens) (UniProt Q16656). In words: ATG_NRF1_CIS: Attagene CIS-FACTORIAL HepG2 Assay for human Nuclear Respiratory Factor 1 (NRF1) Orphan Gene (AID 2282987). The conditions noted are these: HepG2 NRF1 cis-element reporter, Attagene multiplex; actives raise or lower the signal. The method in brief: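 Reporter mRNA induction or loss in HepG2 cells after 24 h dosing; cis-regulated reporter constructs report endogenous transcription-factor activity. Quantified by RT-PCR/capillary electrophoresis fluorescence, DMSO-referenced.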

The target in test [10] is Hepatocyte nuclear factor 4-alpha (Homo sapiens) (UniProt P41235). In words: ATG_HNF4a_TRANS: Attagene TRANS-FACTORIAL HepG2 Assay for human Hepatocyte Nuclear Factor 4 alpha (HNF4a) (AID 2282982; active = hit-call score of the fitted dose curve at least 0.9, where 1 is the maximum). The conditions noted are these: HepG2 HNF4a transactivation reporter, mRNA readout. The procedure, abridged:
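Activity of an exogenous HNF4a–Gal4 fusion scored as induced GAL4-UAS reporter transcripts after 24 h chemical exposure of transfected human HepG2 cells. Read-out via RT-PCR with 6-FAM labelling and capillary electrophoresis; rise over DMSO baseline.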

The nature of test [11]: ATG_GAL4_TRANS: Attagene TRANS-FACTORIAL HepG2 Assay for GAL4 (Internal Marker) (AID 2282976; active = hit-call score of the fitted dose curve at least 0.9, where 1 is the maximum). The conditions noted are these: HepG2 Attagene TRANS GAL4 internal marker reporter. The procedure, abridged:
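RT-PCR/capillary electrophoresis readout of reporter mRNA. HepG2, transient MRTU transfection (GAL4-UAS reporters), 24 h compound exposure. Background-control endpoint, positive direction vs DMSO baseline.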

The nature of test [12]: ATG_M_19_TRANS: Attagene TRANS-FACTORIAL HepG2 Assay for M19 Transcription Factor (Internal Marker) (AID 2282974; active = hit-call score of the fitted dose curve at least 0.9, where 1 is the maximum). The conditions noted are these: HepG2 Attagene TRANS-FACTORIAL M19 internal marker reporter. The procedure, abridged:
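Multiplexed TRANS format: HepG2 liver cells bearing transient GAL4-UAS reporter units, chemical treatment 24 h, reporter transcripts quantified by RT-PCR plus capillary electrophoresis. DMSO defines baseline.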

For test [13], the target named is Estrogen-related receptor gamma (Homo sapiens) (UniProt P62508). Put plainly: ATG_ERRg_TRANS: Attagene TRANS-FACTORIAL HepG2 Assay for human Estrogen-Related Receptor gamma (ERRg) (AID 2282977; active = hit-call score of the fitted dose curve at least 0.9, where 1 is the maximum;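 note: hits increase reporter signal over DMSO so potencies reflect activators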). The conditions noted are these: HepG2 Attagene TRANS reporter, ERRg transactivation. The method in brief:
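Induction of reporter transcripts through a chimeric NR-Gal4 protein is quantified in transfected human HepG2 liver cells after 24 h chemical exposure, using RT-PCR with capillary electrophoresis detection and DMSO as baseline.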

Test [14] has as its target Bile acid receptor (Homo sapiens) (UniProt Q96RI1). In words: ATG_FXR_TRANS: Attagene TRANS-FACTORIAL HepG2 Assay for Farnesoid X Receptor (FXR) (AID 2282979; active = hit-call score of the fitted dose curve at least 0.9, where 1 is the maximum;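 note: hits raise reporter mRNA above DMSO so AC50 marks FXR activation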). The conditions noted are these: HepG2 Attagene TRANS FXR-GAL4 reporter transcription. The method in brief: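 Read-out: fluorescent reporter transcripts quantified by capillary electrophoresis after RT-PCR of total RNA. Source cells were HepG2 transiently carrying chimeric NR-GAL4 plus GAL4-UAS reporter units, dosed 24 h. Activity fitted upward relative to DMSO baseline.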

Test [15] deals with Oxysterols receptor LXR-alpha (Homo sapiens) (UniProt Q13133). Put plainly: ATG_LXRa_TRANS: Attagene TRANS-FACTORIAL HepG2 Assay for human Liver X Receptor alpha (LXRa) (AID 2282980; active = hit-call score of the fitted dose curve at least 0.9, where 1 is the maximum). The conditions noted are these: HepG2 Attagene TRANS reporter, LXRa transactivation. The procedure, abridged: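 Read-out: reporter transcript levels by RT-PCR plus capillary electrophoresis, fluorescence intensity. Transiently transfected HepG2, exogenous NR-GAL4 chimera, GAL4-UAS reporters; 24 h compound exposure. Activity = increase over DMSO negative control.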

For test [16], the target named is Oxysterols receptor LXR-beta (Homo sapiens) (UniProt P55055). Put plainly: ATG_LXRb_TRANS: Attagene TRANS-FACTORIAL HepG2 Assay for human Liver X Receptor beta (LXRb) (AID 2282981; active = hit-call score of the fitted dose curve at least 0.9, where 1 is the maximum). The conditions noted are these: HepG2 Attagene TRANS GAL4-LXRb reporter, mRNA. The procedure, abridged:
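After 24 h chemical treatment of transfected HepG2 cells carrying exogenous NR-Gal4 chimeras, reporter mRNA was quantified by fluorescent RT-PCR and capillary electrophoresis; activity taken as increase over DMSO controls.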

Inconclusive results are not listed. Active and inactive are the calls of the source. Rule for the calls, unless noted: active = hit-call score of the fitted dose curve at least 0.9, where 1 is the maximum; inactive = score below 0.9.

Sequence of Transcriptional activator Myb (Homo sapiens) (P10242 whole entry, looked up): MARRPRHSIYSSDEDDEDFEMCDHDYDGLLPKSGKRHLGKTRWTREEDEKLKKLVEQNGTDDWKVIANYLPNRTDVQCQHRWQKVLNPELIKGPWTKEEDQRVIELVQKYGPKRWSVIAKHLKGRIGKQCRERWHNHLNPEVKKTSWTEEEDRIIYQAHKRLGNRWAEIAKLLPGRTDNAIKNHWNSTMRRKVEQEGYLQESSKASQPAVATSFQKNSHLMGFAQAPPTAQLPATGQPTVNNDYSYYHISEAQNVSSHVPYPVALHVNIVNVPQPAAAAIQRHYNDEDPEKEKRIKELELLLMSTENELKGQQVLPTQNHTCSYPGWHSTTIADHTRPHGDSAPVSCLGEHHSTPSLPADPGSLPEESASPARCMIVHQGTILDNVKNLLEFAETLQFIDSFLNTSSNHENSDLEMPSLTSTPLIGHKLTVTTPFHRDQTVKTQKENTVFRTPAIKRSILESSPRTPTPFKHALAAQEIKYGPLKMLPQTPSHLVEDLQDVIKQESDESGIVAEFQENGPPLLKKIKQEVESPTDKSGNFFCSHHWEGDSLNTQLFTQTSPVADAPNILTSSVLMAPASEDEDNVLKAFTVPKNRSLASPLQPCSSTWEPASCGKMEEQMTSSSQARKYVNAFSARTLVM
Sequence of Hepatocyte nuclear factor 4-alpha (Homo sapiens) (P41235 whole entry, looked up, the tested form may be a part): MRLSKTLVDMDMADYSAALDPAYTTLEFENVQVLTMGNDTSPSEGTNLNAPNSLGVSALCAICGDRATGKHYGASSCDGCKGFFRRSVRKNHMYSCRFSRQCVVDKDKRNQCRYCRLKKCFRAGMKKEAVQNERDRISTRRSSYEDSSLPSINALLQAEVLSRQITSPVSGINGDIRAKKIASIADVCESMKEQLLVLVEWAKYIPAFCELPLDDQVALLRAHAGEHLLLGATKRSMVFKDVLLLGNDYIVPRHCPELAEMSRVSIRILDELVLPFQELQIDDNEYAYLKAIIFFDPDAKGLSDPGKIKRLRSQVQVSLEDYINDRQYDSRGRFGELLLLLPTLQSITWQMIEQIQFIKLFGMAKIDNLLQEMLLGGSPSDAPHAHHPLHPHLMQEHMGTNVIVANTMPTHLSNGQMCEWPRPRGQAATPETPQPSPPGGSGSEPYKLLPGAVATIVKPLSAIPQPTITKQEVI
Sequence of Oxysterols receptor LXR-beta (Homo sapiens) (P55055 whole entry, looked up, the tested form may be a part): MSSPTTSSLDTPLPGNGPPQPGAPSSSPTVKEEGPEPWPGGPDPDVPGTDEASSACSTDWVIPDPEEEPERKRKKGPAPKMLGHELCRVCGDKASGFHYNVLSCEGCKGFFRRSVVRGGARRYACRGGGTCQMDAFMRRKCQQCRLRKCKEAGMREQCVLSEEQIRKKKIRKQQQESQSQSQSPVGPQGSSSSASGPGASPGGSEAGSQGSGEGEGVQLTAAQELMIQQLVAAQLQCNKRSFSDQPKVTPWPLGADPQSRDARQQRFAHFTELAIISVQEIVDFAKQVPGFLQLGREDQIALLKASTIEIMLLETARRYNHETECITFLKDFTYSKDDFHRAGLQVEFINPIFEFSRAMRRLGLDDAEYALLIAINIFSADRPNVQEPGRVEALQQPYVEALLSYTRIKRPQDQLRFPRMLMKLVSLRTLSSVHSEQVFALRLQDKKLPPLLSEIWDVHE
Sequence of Nuclear respiratory factor 1 (Homo sapiens) (Q16656 whole entry, looked up): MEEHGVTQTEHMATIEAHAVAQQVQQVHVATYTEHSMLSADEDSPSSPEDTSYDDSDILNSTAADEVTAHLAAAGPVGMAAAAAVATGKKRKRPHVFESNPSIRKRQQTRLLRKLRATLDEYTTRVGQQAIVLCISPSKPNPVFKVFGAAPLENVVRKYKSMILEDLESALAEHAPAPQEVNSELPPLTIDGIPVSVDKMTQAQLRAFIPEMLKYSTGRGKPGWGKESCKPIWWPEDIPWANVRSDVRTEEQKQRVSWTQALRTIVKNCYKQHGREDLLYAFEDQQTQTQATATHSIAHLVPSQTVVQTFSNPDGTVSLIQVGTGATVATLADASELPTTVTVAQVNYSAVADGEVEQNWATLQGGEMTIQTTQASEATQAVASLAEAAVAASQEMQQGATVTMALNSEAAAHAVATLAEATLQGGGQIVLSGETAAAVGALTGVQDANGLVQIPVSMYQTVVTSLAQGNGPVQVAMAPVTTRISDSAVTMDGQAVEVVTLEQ
Sequence of Oxysterols receptor LXR-alpha (Homo sapiens) (Q13133 whole entry, looked up, the tested form may be a part): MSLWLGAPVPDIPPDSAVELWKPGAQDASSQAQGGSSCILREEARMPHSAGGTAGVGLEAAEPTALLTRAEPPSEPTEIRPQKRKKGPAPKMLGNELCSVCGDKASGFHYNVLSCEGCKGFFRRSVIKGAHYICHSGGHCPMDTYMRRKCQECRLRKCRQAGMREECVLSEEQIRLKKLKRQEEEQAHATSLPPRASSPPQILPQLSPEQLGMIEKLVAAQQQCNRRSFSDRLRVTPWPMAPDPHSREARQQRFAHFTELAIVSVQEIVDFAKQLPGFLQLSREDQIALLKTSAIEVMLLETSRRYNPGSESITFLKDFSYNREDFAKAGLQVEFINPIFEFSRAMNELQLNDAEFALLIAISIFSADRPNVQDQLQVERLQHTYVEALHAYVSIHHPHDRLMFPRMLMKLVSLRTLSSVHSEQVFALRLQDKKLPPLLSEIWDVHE
Sequence of Nuclear receptor subfamily 4 group A member 2 (Homo sapiens) (P43354 whole entry, looked up, the tested form may be a part): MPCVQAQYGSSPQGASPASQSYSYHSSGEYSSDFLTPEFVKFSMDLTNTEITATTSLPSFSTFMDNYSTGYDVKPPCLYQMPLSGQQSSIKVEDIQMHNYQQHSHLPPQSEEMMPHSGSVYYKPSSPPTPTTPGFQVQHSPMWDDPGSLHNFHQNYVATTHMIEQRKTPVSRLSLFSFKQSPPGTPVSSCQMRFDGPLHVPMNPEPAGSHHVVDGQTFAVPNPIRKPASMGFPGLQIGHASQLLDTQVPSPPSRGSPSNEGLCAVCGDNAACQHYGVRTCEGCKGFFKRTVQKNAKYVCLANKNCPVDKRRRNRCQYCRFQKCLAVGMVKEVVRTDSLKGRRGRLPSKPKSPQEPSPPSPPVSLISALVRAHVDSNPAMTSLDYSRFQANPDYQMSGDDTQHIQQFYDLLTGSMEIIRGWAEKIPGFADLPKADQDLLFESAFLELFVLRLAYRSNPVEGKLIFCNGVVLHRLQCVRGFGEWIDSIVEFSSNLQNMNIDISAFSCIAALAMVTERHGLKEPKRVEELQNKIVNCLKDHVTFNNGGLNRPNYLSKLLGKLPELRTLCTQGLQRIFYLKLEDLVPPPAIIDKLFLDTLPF
Sequence of X-box-binding protein 1 (Homo sapiens) (P17861 whole entry, looked up): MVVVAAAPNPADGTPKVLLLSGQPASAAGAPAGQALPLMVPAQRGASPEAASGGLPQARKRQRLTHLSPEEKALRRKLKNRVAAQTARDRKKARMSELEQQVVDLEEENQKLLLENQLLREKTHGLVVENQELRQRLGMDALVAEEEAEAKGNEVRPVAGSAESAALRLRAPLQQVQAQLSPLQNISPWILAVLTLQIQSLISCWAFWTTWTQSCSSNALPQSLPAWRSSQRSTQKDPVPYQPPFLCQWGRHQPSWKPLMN
Sequence of Glucocorticoid receptor (Homo sapiens) (P04150 whole entry, looked up, the tested form may be a part): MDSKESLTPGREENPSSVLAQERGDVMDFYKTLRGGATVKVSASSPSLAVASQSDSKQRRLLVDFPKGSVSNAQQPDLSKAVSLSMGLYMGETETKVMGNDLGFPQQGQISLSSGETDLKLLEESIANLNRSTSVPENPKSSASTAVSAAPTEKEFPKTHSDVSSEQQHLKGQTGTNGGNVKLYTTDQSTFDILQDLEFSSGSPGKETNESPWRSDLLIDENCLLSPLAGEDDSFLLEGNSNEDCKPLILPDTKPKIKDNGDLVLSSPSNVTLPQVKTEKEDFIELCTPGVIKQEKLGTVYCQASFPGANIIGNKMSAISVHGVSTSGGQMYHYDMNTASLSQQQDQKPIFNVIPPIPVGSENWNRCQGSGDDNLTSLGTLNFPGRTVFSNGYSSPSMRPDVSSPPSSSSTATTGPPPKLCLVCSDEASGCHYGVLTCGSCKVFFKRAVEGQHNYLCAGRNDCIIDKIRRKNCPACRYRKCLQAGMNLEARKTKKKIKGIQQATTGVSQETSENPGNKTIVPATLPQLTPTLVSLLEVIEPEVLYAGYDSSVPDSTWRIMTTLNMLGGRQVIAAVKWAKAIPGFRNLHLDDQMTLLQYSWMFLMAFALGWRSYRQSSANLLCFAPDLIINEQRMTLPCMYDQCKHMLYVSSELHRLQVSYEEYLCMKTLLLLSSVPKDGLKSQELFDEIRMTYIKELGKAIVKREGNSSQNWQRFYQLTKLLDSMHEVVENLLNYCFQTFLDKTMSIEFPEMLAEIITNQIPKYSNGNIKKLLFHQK
Sequence of Bile acid receptor (Homo sapiens) (Q96RI1 whole entry, looked up, the tested form may be a part): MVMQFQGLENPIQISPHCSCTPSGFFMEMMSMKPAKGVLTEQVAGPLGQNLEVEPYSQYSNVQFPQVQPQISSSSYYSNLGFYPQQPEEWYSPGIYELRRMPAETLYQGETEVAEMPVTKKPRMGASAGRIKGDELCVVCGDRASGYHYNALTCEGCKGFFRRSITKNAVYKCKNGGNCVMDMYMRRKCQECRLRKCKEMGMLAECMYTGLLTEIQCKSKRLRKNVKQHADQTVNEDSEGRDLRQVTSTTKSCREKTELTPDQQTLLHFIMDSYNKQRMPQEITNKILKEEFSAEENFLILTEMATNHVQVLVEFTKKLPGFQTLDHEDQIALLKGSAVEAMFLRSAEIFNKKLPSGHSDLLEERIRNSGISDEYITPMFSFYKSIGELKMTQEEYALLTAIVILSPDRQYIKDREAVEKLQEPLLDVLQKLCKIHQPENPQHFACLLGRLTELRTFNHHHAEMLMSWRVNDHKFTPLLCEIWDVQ

With `CC1(C)[C@H]2CC[C@]1(C)[C@H](O)C2`, the compound was classed as inactive in [1], in [2], in [3], in test [4], in test [5] and in test [6]. For the same compound, the outcome in test [7], in test [8] and in [9] was inactive.

Take `O=c1[nH]c(=O)n([C@H]2CCCO2)cc1F`: the call in test [1], in test [2], in [3], in [10], in [5] and in test [7] was inactive. The outcome in test [8] and in [9] was inactive.

For `Nc1ccc(S(N)(=O)=O)cc1`, the outcome in test [1], in [2], in [3], in [11], in test [5] and in test [7] was inactive. Besides, the compound was classed as inactive in test [8] and in test [9].

Take `O=c1oc(=O)c2cc3c(=O)oc(=O)c3cc12`: the result in test [1], in test [2], in test [3], in test [12], in test [13] and in [10] was inactive. For the same compound, the call in test [6], in test [7], in [8] and in test [9] was inactive.

As for `CCCCCCC#CC(=O)OC`, the outcome in test [1], in test [2], in test [3], in test [12], in [4] and in test [10] was inactive. Further, the result in test [6] and in test [9] was inactive.

Take `COc1c(Cl)c(Cl)c(Cl)c(Cl)c1Cl`: the outcome in [1], in test [2], in [3], in [4], in [14] and in [10] was inactive. The compound was called inactive in test [5], in [8] and in test [9].

With `CC(C)[C@H]1CC[C@@H](C)CC1=O`, the compound was called inactive in test [1], in test [2], in [3], in [12], in [11] and in [15]. The compound was called inactive in [10], in [6], in [7], in [8] and in test [9].

As to `CC1(C)CCC(C)(C)c2cc(C(=O)Nc3ccc(C(=O)O)cc3)ccc21`, the outcome in [1], in test [2], in [3], in [4], in [16] and in test [5] was inactive. Also, the compound was called inactive in test [6], in test [7] and in test [8]. Moreover, the AC50 (as a rule, the midpoint of the concentration-response curve, whichever way the signal moves) in [14] is 13 µM (active); in test [9] it was 93.6 µM (active).

Regarding `CNCCO`, the compound was classed as inactive in [1], in test [2], in test [3], in test [12], in test [10] and in [5]. Besides, the compound was called inactive in test [7] and in test [9].

Consider `CCCc1ccccc1O`, for which the compound was called inactive in test [1], in [2], in test [3], in [11], in test [15] and in test [5]. The compound was called inactive in test [7], in [8] and in test [9].

Take `OC1OC[C@@H](O)[C@H](O)[C@H]1O` (stereo partly specified): the compound was classed as inactive in [1], in test [2], in test [3], in test [12], in test [15] and in [16]. Also, the compound was classed as inactive in [10], in test [6] and in test [8].

Regarding `COc1ccnc(CS(=O)c2nc3cc(OC(F)F)ccc3[nH]2)c1OC` (stereo unspecified), the outcome in test [1], in test [2], in [3], in [4], in test [16] and in [7] was inactive. Moreover, the result in test [8] and in test [9] was inactive.

On to `CCCCCCCCCCC(CO)CCCCCCCC` (stereo unspecified), for which the result in test [1], in [2], in [3], in test [12], in test [6] and in test [7] was inactive. Further, in test [9], the compound was called inactive.

On to `O=C(O)c1cn(-c2ccc(F)cc2)c2cc(N3CCNCC3)c(F)cc2c1=O`, for which the compound was classed as inactive in [1], in test [2], in [3], in test [12], in test [11] and in test [4]. Further, the compound was called inactive in [7], in test [8] and in test [9].

Consider `CCC/C=C/C=O`, for which the compound was classed as inactive in test [1], in test [2], in test [3], in test [12], in test [15] and in test [7]. The outcome in test [9] was inactive.

Values taken from PubChem BioAssay (EPA / NIEHS).
